From PubChem
HepG2 viability – kills HepG2 cells in TGF-b inhibitor counter-screen; 410,000 tested, 0.76% active; Potency, µM (doses to about 46.1 µM), without a hit: top-dose activity change, negative = cytotoxicity, actives largely listed as cytotoxic; HepG2 CAGA-GFP viability, ATP luminescence, 18 h; AID 588856
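CellTiter-Glo luminescence gave cytotoxicity after 18 hours at 37 degrees C. The cells were HepG2 CAGA-GFP in 1% FBS DMEM, stimulated with 500 pg/mL TGF-beta after compound addition. %Activity was normalised to no-cell wells (complete cell-killing) and DMSO (no toxicity), and curves were fitted and classified.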
RORg inh – ROR gamma (mouse) transcription inhibition | P51450 | Drosophila S2 Gal4-RORgamma UAS-luciferase reporter, 20 h | Potency, µM (series often up to 53.6 µM), for inactives: at the top dose activity change, negative = inhibition, actives largely listed as inhibitors | 310,000 tested, 5.4% active | AID 2551; note: % is set by controls: 0 for no effect and ±100 for the full control effect; nearly all actives have a fitted effect of over 60% in size
Target sequence (P51450 whole entry, looked up, the tested form may be a part): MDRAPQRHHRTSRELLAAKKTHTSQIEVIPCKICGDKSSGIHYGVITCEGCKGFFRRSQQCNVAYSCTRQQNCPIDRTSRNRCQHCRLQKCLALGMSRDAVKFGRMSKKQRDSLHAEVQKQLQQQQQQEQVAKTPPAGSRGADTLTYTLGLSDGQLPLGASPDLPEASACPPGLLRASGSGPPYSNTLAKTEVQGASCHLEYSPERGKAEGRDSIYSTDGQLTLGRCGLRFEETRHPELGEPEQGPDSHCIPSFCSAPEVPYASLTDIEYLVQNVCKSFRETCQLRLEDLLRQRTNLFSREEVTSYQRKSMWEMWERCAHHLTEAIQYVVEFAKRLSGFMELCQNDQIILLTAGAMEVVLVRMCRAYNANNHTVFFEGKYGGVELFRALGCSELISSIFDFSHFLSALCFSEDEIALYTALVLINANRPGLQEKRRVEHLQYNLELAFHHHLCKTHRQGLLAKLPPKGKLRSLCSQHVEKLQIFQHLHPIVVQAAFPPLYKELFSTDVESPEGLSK
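Drosophila Schneider cells stably carrying a metallothionein-driven Gal4 DBD–ROR gamma fusion and a UAS-Photinus luciferase reporter were exposed to compound for 1 hr, then induced with copper sulfate (700 uM final) for 20 hr at ambient temperature before luminescence reading.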
TGFb SMAD3 inh – blocks TGF-b signaling | HepG2 CAGA-GFP TGF-b/SMAD3 reporter, GFP fluorescence, 18 h; TGF-beta stimulated, 500 pg/mL final | Potency, µM (doses to about 46.1 µM), without a hit: at the highest dose activity, negative = inhibition, most hits filed as inhibitors | 410,000 tested, 1.2% active | AID 588855; note: % is set by controls: 0 for no effect and ±100 for the full control effect; nearly all actives have a fitted effect of over 65% in size
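Per well, imaged GFP fluorescence of HEPG2 CAGA-GFP cells gives the signal; cells get compound, then TGF-beta (500 pg/mL final), 18 h at 37 degrees C; %Activity versus -TGF-beta and +DMSO controls.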
ATXN2 expr inh – inhibitors of ATXN2 expression; HEK-293 ATXN2-luciferase reporter, luminescence, 24 h; Potency, µM (doses to about 57 µM), without a hit: top-dose activity change, negative = inhibition, usual class: inhibitors; 360,000 tested, 0.72% active; AID 1745845; note: % is set by controls: 0 for no effect and ±100 for the full control effect; nearly all actives have a fitted effect of over 55% in size
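qHTS (up to 57 uM final) was run with 24 h compound exposure of reporter cells at 37 °C. Each well was multiplexed: SteadyGlo luminescence measured ATXN2-luciferase expression after a fluorogenic Gly-Phe-AFC viability readout (25 uM final).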
Gal4-VP16 FLuc – Gal4-VP16 reporter inhibition counter-screen | AID 2546 | 310,000 tested, 3.5% active | Potency, µM (doses to about 53.6 µM), without a hit: at the top dose activity, negative = inhibition, usual class: inhibitors | Drosophila S2 Gal4-VP16 UAS-luciferase, luminescence, 20 h;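 note: Gal4-VP16 expression switched on by copper sulfate through the metallothionein promoter; % is set by controls: 0 for no effect and ±100 for the full control effect; nearly all actives have a fitted effect of over 50% in size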
S2 tox – cell viability loss in ATXN counter-screen; S2 cells (HEK-293 line with an ATXN2-luciferase reporter) viability, CellTiter-Fluor protease fluorescence, 24 h; Potency, µM (series often up to 56.7 µM), usual class: cytotoxic; 400,000 tested, 0.49% active; AID 651635; note: nearly all actives have a fitted effect of over 40% in size
* = called active by the depositor; [ ] = dose if it differs, or a comment. Compounds with a hit are over-represented: about 6.1% of the library has one in this group of screens. Calls come from the whole dose curve; as a rule, active = well fitted curve in the direction sought with a large enough effect; inconclusive = small, poorly fitted or top-dose-only effect, or another doubt; inactive = no such curve, though single readings can be large; an effect the other way counts as inactive or inconclusive. Potency is the fitted concentration of half-maximal effect.

Results for Cc1ccc(N2C(=O)C(CC(=O)Nc3ccc(F)cc3)N(Cc3ccc4c(c3)OCO4)C2=O)cc1 (centres undefined) ?
HepG2 viability: -3.3%; TGFb SMAD3 inh: -2.9%; ATXN2 expr inh: 3.9%; S2 tox: inactive

What do the screens show for `O=C(CCl)N(CCCNC(=O)C(F)(F)F)c1ccc([N+](=O)[O-])cc1`?
HepG2 viability: 15.8µM*; RORg inh: inconclusive; TGFb SMAD3 inh: inconclusive; ATXN2 expr inh: -23.2%; Gal4-VP16 FLuc: -7.0%; S2 tox: inconclusive

What do the screens show for `COc1ccc(N2CC(NC(=O)C3CC3)CC2=O)cc1OC` (centres undefined)?
HepG2 viability: -16.5%; TGFb SMAD3 inh: -8.9%; ATXN2 expr inh: 0.6%; S2 tox: inactive

How did COc1cccc(/C=N/Nc2nc3ccccc3[nH]2)c1O do in these assays?
HepG2 viability: -76.4%; RORg inh: 0.708µM*; TGFb SMAD3 inh: 3.16µM*; Gal4-VP16 FLuc: 2.24µM*; S2 tox: inconclusive

What do the screens show for `O=C(NC(=S)N(CCO)Cc1ccccc1)c1ccc(F)cc1Cl`?
HepG2 viability: 2.1%; RORg inh: 0.562µM*; TGFb SMAD3 inh: -4.3%; ATXN2 expr inh: -7.0%; Gal4-VP16 FLuc: 2.82µM*; S2 tox: inactive

How did CNC(=S)/N=C(\Nc1ccc(C)cc1)c1ccccc1 do in these assays?
HepG2 viability: 3.9%; RORg inh: 2.51µM*; TGFb SMAD3 inh: 1.0%; ATXN2 expr inh: 7.6%; Gal4-VP16 FLuc: 15.8µM*; S2 tox: inactive

How did CC[C@@H]1CC=C[C@H]2[C@H]1C(=O)N(Cc1ccccc1)[C@H]2c1ccc(C(F)(F)F)cc1 do in these assays?
HepG2 viability: -30.4%; RORg inh: 35.7%; TGFb SMAD3 inh: inconclusive; ATXN2 expr inh: -24.4%; Gal4-VP16 FLuc: inconclusive; S2 tox: inconclusive

What do the screens show for `N#Cc1cccc(-c2cncnc2-n2ccnc2)c1`?
RORg inh: -19.1%; Gal4-VP16 FLuc: 13.8%

How did CCS(=O)(=O)c1ccc(OC)c(C(=O)OC)c1 do in these assays?
ATXN2 expr inh: 11.7%; S2 tox: inactive

How did CCCN(CCC)c1nc(-c2ccccc2F)nc2ccccc12 do in these assays?
HepG2 viability: -11.9%; TGFb SMAD3 inh: -21.5%; ATXN2 expr inh: -9.8%; S2 tox: inactive

What do the screens show for `Cc1nc(N2CCCC2)c2c(C(=O)N3CCN(c4cc(Cl)ccc4C)CC3)c(C)oc2n1`?
HepG2 viability: -15.7%; TGFb SMAD3 inh: inconclusive

How did Cc1onc(-c2c(Cl)cccc2Cl)c1C(N)=S do in these assays?
HepG2 viability: 0.2%; RORg inh: 7.94µM*; TGFb SMAD3 inh: 0.0%; ATXN2 expr inh: -7.7%; Gal4-VP16 FLuc: inconclusive; S2 tox: inactive

What do the screens show for `CCCCCC(=O)NNC(=S)NC(=O)c1cccc([N+](=O)[O-])c1`?
HepG2 viability: -12.9%; RORg inh: 3.55µM*; TGFb SMAD3 inh: -8.2%; ATXN2 expr inh: -18.9%; Gal4-VP16 FLuc: 5.01µM*; S2 tox: inconclusive

Results for COc1ccc(C2(c3ccc(OC(C)=O)cc3OC(C)=O)CC(c3ccccc3)NC(=S)N2)cc1 (centres undefined) ?
HepG2 viability: -1.7%; RORg inh: -43.8%; TGFb SMAD3 inh: -27.7%; ATXN2 expr inh: -22.2%; Gal4-VP16 FLuc: -4.1%; S2 tox: inactive

What do the screens show for `CN(C)/C=N/C(=S)Nc1cc(Cl)cc(Cl)c1`?
HepG2 viability: -71.8%; RORg inh: 19.7%; TGFb SMAD3 inh: -14.4%; ATXN2 expr inh: -32.8%; Gal4-VP16 FLuc: -0.6%[10 µM]

What do the screens show for `O=C(Nc1ccc2c(c1)CCCN2C(=O)c1cccs1)c1cccc(C(F)(F)F)c1`?
HepG2 viability: -10.4%; TGFb SMAD3 inh: -7.5%; ATXN2 expr inh: inconclusive; S2 tox: 35.5µM*
